In PubChem BioAssay (NCI):
This is part of a sample that, as a whole, favours compounds with a hit. Of some 83,000 tested, about 20% had one in any assay.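 Testing used 96-well plates and a 48-hour single-concentration exposure. Example: -40 means 40% of the starting cells died.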 The source made the active and inactive calls. The calls were made as follows: active = growth percent below 10; inactive = the rest.

Columns and labels:
Experiment in all cases: NCI-60 one-dose screen, 48 h (100 = growth as untreated, 0 = no growth, -100 = all killed)
Settings in all cases: 10 µM unless noted
HCT-15 colon = test system: HCT-15 colon
HT29 colon = test system: HT29 colon
SNB-75 CNS = test system: SNB-75 CNS
SNB-19 CNS = test system: SNB-19 CNS
U251 CNS = test system: U251 CNS
PC-3 prostate = test system: PC-3 prostate
SK-MEL-5 melanoma = test system: SK-MEL-5 melanoma
LOX IMVI melanoma = test system: LOX IMVI melanoma
SK-MEL-28 melanoma = test system: SK-MEL-28 melanoma
SK-MEL-2 melanoma = test system: SK-MEL-2 melanoma
SN12C renal = test system: SN12C renal
TK-10 renal = test system: TK-10 renal
ACHN renal = test system: ACHN renal
CAKI-1 renal = test system: CAKI-1 renal
A498 renal = test system: A498 renal
CCRF-CEM leukemia = test system: CCRF-CEM leukemia
MOLT-4 leukemia = test system: MOLT-4 leukemia
EKVX NSCLC = test system: EKVX NSCLC
UO-31 renal = test system: UO-31 renal
UACC-62 melanoma = test system: UACC-62 melanoma

Measured: growth

Cc1ccc(C2=NN(c3ccc(S(N)(=O)=O)cc3)C(c3cn(-c4ccccc4)nc3-c3ccccc3)C2)cc1 (stereo not drawn)
inactive: HCT-15 colon 74.3% | HT29 colon 46.3% | SNB-75 CNS 81.6% | SNB-19 CNS 87% | U251 CNS 77.4% | PC-3 prostate 32.3% | SK-MEL-5 melanoma 100% | LOX IMVI melanoma 91.2% | SK-MEL-28 melanoma 116% | SK-MEL-2 melanoma 90% | SN12C renal 30.7% | TK-10 renal 84.2% | ACHN renal 93% | CAKI-1 renal 94.7% | CCRF-CEM leukemia 40.3% | MOLT-4 leukemia 18.7%
active: A498 renal -5.87%

CC(Br)C(O)c1cc2c(cc1Br)OCO2 (stereo not drawn)
inactive: HCT-15 colon 102% | HT29 colon 114% | SNB-75 CNS 88% | SNB-19 CNS 112% | U251 CNS 102% | PC-3 prostate 98.6% | SK-MEL-5 melanoma 102% | LOX IMVI melanoma 93.2% | SK-MEL-28 melanoma 108% | SK-MEL-2 melanoma 115% | EKVX NSCLC 104% | SN12C renal 112% | UO-31 renal 88.6% | TK-10 renal 114% | ACHN renal 109% | CAKI-1 renal 90.5% | A498 renal 127% | CCRF-CEM leukemia 101% | MOLT-4 leukemia 104%

O=C(N/N=C/c1c(Cl)cccc1Cl)c1ccccc1Nc1ccnc(C(F)(F)F)c1
inactive: HCT-15 colon 64.8% | HT29 colon 90.9% | SNB-75 CNS 62.8% | SNB-19 CNS 68.3% | U251 CNS 67.7% | PC-3 prostate 51% | SK-MEL-5 melanoma 41.2% | LOX IMVI melanoma 62.3% | SK-MEL-28 melanoma 84.2% | SK-MEL-2 melanoma 69.6% | SN12C renal 75.7% | UO-31 renal 84.1% | TK-10 renal 95.4% | ACHN renal 78.8% | CAKI-1 renal 77.6% | A498 renal 73.6% | CCRF-CEM leukemia 81.6% | MOLT-4 leukemia 63.4%

O=S(=O)(NCCCNc1nccc(-c2c(-c3ccccc3)nc3sccn23)n1)c1ccc(F)cc1
inactive: HCT-15 colon 19.4% | HT29 colon 29% | SNB-75 CNS 44% | SNB-19 CNS 75.1% | U251 CNS 46.4% | PC-3 prostate 60.6% | SK-MEL-5 melanoma 14.3% | UACC-62 melanoma 23.1% | LOX IMVI melanoma 23.7% | SK-MEL-28 melanoma 56.3% | SN12C renal 44.1% | UO-31 renal 24.9% | TK-10 renal 72.7% | ACHN renal 26.6% | CAKI-1 renal 33.1% | CCRF-CEM leukemia 31.2% | MOLT-4 leukemia 38.4%

CC(C)[C@H](CO)Nc1nc(Nc2ccc(C(=O)NCCNS(=O)(=O)c3cccc4c(N(C)C)cccc34)c(Cl)c2)c2ncn(C(C)C)c2n1
active: HT29 colon 9.2% | U251 CNS 1.44% | LOX IMVI melanoma -3.44% | SK-MEL-2 melanoma -16.1% | A498 renal -9.15% | CCRF-CEM leukemia -1.68% | MOLT-4 leukemia -12.1%
inactive: HCT-15 colon 51.9% | SNB-75 CNS 10.6% | SNB-19 CNS 24.6% | PC-3 prostate 17% | SK-MEL-5 melanoma 12.1% | SK-MEL-28 melanoma 15.7% | SN12C renal 12.1% | UO-31 renal 77.2% | ACHN renal 43.4% | CAKI-1 renal 48.6%

COC(=O)CCCCCCN=Cc1c(O)c(O)c(C(C)C)c2cc(C)c(-c3c(C)cc4c(C(C)C)c(O)c(O)c(C=NCCCCCCC(=O)OC)c4c3O)c(O)c12
inactive: HCT-15 colon 13.1% | SNB-75 CNS 59.4% | SNB-19 CNS 17.6% | U251 CNS 11.5% | PC-3 prostate 16% | SK-MEL-5 melanoma 43.4% | LOX IMVI melanoma 21.4% | SK-MEL-28 melanoma 36.1% | SK-MEL-2 melanoma 24.7% | EKVX NSCLC 23.9% | SN12C renal 22.8% | UO-31 renal 21.8% | TK-10 renal 12.4% | ACHN renal 21.6% | CAKI-1 renal 65.4% | A498 renal 46.1% | CCRF-CEM leukemia 16.1% | MOLT-4 leukemia 15.8%
active: HT29 colon 6.88%

COc1cc2c(cc1OC)C1(C)N(CC2)C(=O)OC1(C)C (stereo not drawn)
inactive: HCT-15 colon 101% | HT29 colon 115% | SNB-75 CNS 76.5% | SNB-19 CNS 105% | U251 CNS 101% | PC-3 prostate 97.3% | SK-MEL-5 melanoma 99.6% | LOX IMVI melanoma 96.3% | SK-MEL-28 melanoma 112% | SK-MEL-2 melanoma 120% | SN12C renal 101% | UO-31 renal 91.3% | TK-10 renal 102% | ACHN renal 107% | CAKI-1 renal 102% | A498 renal 78.8% | CCRF-CEM leukemia 106%
active: MOLT-4 leukemia -75.3%

CC(C)(C)c1ccc(S(=O)(=O)Oc2ccc3c4c(c(=O)oc3c2)CCCCC4)cc1
active: SK-MEL-5 melanoma -3.23% | A498 renal -0.52%
inactive: HCT-15 colon 30.5% | HT29 colon 15.8% | SNB-75 CNS 39.1% | SNB-19 CNS 82% | U251 CNS 54.3% | PC-3 prostate 32.9% | LOX IMVI melanoma 43.2% | SK-MEL-28 melanoma 39.4% | SK-MEL-2 melanoma 45% | SN12C renal 63.3% | UO-31 renal 43.4% | TK-10 renal 87.1% | CCRF-CEM leukemia 58.6% | MOLT-4 leukemia 54.7%

CS(=O)(=O)N(c1cc(-c2ccc3ncnc(Nc4cccc(Cl)c4)c3c2)cnc1Cl)S(C)(=O)=O
active: SNB-75 CNS -3.18% | SK-MEL-5 melanoma -60.7% | LOX IMVI melanoma 2.19% | SK-MEL-28 melanoma -6.78% | SK-MEL-2 melanoma -20% | EKVX NSCLC -3.18% | UO-31 renal 2.2% | TK-10 renal 2.1% | CAKI-1 renal 6.68% | A498 renal -28% | MOLT-4 leukemia -10.5%
inactive: HCT-15 colon 10.4% | HT29 colon 11.7% | SNB-19 CNS 24.3% | U251 CNS 20.8% | PC-3 prostate 10.7% | SN12C renal 21.6% | ACHN renal 11.7% | CCRF-CEM leukemia 20.2%

CC[C@H](C)[C@@H]1NC(=O)[C@H]([C@@H](C)O)NC(=O)C(Cc2ccccc2)NC(=O)[C@@H]2CCCN2C(=O)C(C(C)C)NC(=O)C(Cc2ccccc2)NC(=O)CNC(=O)[C@@H]2CCCN2C1=O (stereo partly drawn)
active: PC-3 prostate -0.594% | MOLT-4 leukemia 7.99%
inactive: HCT-15 colon 77.2% | HT29 colon 76.2% | SNB-75 CNS 54.3% | SNB-19 CNS 73.6% | U251 CNS 67% | SK-MEL-5 melanoma 64.8% | UACC-62 melanoma 65.6% | LOX IMVI melanoma 88.7% | SK-MEL-28 melanoma 76.4% | SN12C renal 72.5% | TK-10 renal 116% | ACHN renal 58.7% | CAKI-1 renal 37.6% | A498 renal 26.1% | CCRF-CEM leukemia 20%

Clc1ccc([I+]c2ccc(Cl)cc2Cl)c(Cl)c1
inactive: HCT-15 colon 30.2% | SNB-75 CNS 34% | SNB-19 CNS 87.8% | SK-MEL-5 melanoma 104% | LOX IMVI melanoma 10.5% | SK-MEL-28 melanoma 87.3% | SN12C renal 33.3% | ACHN renal 29.6% | A498 renal 69.9%
active: HT29 colon -26.8% | U251 CNS 6.72% | PC-3 prostate 9.9% | UO-31 renal -50.8% | TK-10 renal -82.4% | CCRF-CEM leukemia -1.96% | MOLT-4 leukemia -6.5%

COc1cc(NC(=O)c2cc3ccccc3nc2Nc2ccc(F)cc2)cc(OC)c1OC
inactive: HCT-15 colon 31.8% | HT29 colon 69.3% | SNB-75 CNS 60.7% | SNB-19 CNS 61.1% | U251 CNS 35.3% | PC-3 prostate 13.2% | LOX IMVI melanoma 32.6% | SK-MEL-28 melanoma 54.2% | SK-MEL-2 melanoma 63.4% | SN12C renal 62.3% | UO-31 renal 46.7% | TK-10 renal 65.3% | ACHN renal 42.9% | CAKI-1 renal 52.4% | CCRF-CEM leukemia 42.1% | MOLT-4 leukemia 12.4%
active: SK-MEL-5 melanoma -13.8%

COc1ccc(-c2nc3sccn3c2-c2ccnc(NCCCNS(=O)(=O)c3ccc(C)cc3)n2)cc1
active: SK-MEL-5 melanoma -5.18%
inactive: HCT-15 colon 16.8% | HT29 colon 18.4% | SNB-75 CNS 77.4% | SNB-19 CNS 71.7% | U251 CNS 45.1% | PC-3 prostate 31.5% | LOX IMVI melanoma 11% | SK-MEL-28 melanoma 41.5% | SK-MEL-2 melanoma 25.9% | SN12C renal 36.3% | UO-31 renal 15.5% | TK-10 renal 66% | ACHN renal 22.4% | CAKI-1 renal 42.1% | CCRF-CEM leukemia 18.9% | MOLT-4 leukemia 24.6%

Cc1ccc(S(=O)(=O)OC2COCOC2C(OS(=O)(=O)c2ccc(C)cc2)C2OCOCC2OS(=O)(=O)c2ccc(C)cc2)cc1 (stereo not drawn)
inactive: HCT-15 colon 107% | HT29 colon 98.7% | SNB-75 CNS 115% | SNB-19 CNS 108% | U251 CNS 102% | PC-3 prostate 97.6% | SK-MEL-5 melanoma 99.9% | LOX IMVI melanoma 103% | SK-MEL-28 melanoma 118% | SK-MEL-2 melanoma 104% | SN12C renal 91.3% | UO-31 renal 95.8% | TK-10 renal 101% | ACHN renal 105% | A498 renal 95.9% | CCRF-CEM leukemia 100% | MOLT-4 leukemia 90.1%

COc1cc(Br)c(OC)cc1Br
inactive: HCT-15 colon 103% | HT29 colon 96.4% | SNB-75 CNS 90.4% | SNB-19 CNS 108% | U251 CNS 98.9% | PC-3 prostate 91.2% | SK-MEL-5 melanoma 98.4% | LOX IMVI melanoma 90% | SK-MEL-28 melanoma 105% | SK-MEL-2 melanoma 101% | EKVX NSCLC 76% | SN12C renal 110% | UO-31 renal 60.4% | TK-10 renal 140% | ACHN renal 92.4% | CAKI-1 renal 85.2% | A498 renal 88.7% | CCRF-CEM leukemia 116% | MOLT-4 leukemia 98.3%

NC(N)=NC(N)=Nc1ccccc1-c1ccccc1
inactive: HCT-15 colon 108% | HT29 colon 112% | SNB-75 CNS 97.4% | SNB-19 CNS 111% | U251 CNS 106% | PC-3 prostate 103% | SK-MEL-5 melanoma 107% | LOX IMVI melanoma 102% | SK-MEL-28 melanoma 109% | SK-MEL-2 melanoma 109% | EKVX NSCLC 111% | SN12C renal 105% | UO-31 renal 99.3% | TK-10 renal 108% | CAKI-1 renal 89.8% | A498 renal 113% | CCRF-CEM leukemia 113% | MOLT-4 leukemia 98.6%

CCN(C(=O)c1cc2ncccc2[nH]1)[C@H]1CCC[C@@H](NCc2cccc(F)c2)C1
inactive: HCT-15 colon 100% | HT29 colon 105% | SNB-75 CNS 88% | SNB-19 CNS 98.7% | U251 CNS 107% | PC-3 prostate 102% | SK-MEL-5 melanoma 96.3% | LOX IMVI melanoma 94.8% | SK-MEL-28 melanoma 103% | SK-MEL-2 melanoma 105% | SN12C renal 95.3% | UO-31 renal 74.3% | TK-10 renal 92.6% | ACHN renal 102% | CAKI-1 renal 101% | CCRF-CEM leukemia 128% | MOLT-4 leukemia 95.9%
